Reference: PubChem BioAssay (NCATS)
Results filed as inconclusive are left out. Active and inactive are the calls of the source. Unless noted, calls come from the whole dose curve; as a rule, active = well fitted curve in either direction with a large enough effect (not every such curve was filed as active); inconclusive = small, poorly fitted or top-dose-only effect, or another doubt; inactive = flat fitted curve, though single readings scatter.

What was measured:
[1] = target: Lysosomal acid glucosylceramidase (Homo sapiens) (UniProt P04062); experiment: Glucocerebrosidase-p2 (AID 348; in the data active = potency below about 10 µM; note: potency is the fitted concentration of half-maximal effect); conditions: purified GBA, blue fluorogenic substrate, 40 min
In short: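 Compounds titrated from 0.6 nM upwards against 0.2 nM enzyme in pH 5.9 citric acid/KH2PO4, taurocholate, tween-20; blue fluorogenic substrate 80 uM, 40 min room temperature, stopped and read Ex 365/Em 440 for AC50.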

[2] = AP1 Signaling Pathway (AID 357); conditions: ME-180 AP-1-bla reporter, EGF-induced, beta-lactamase ratio, 5 h; at 7.69 µM (top of the series) unless noted; note: % is set by controls: 0 for no effect and ±100 for the full control effect
In short: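 AP-1-bla ME-180 cells with beta-lactamase reporter under AP-1 response element, stimulated with EC50 EGF; compounds titrated, 5 hours at 37 degrees Celsius. CCF4 read at 460/530 nm ratio; positive and negative modulators judged by AC50.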

[3] = target: Cytochrome P450 1A2 (Homo sapiens) (UniProt P05177); experiment: p450-cyp1a2 (AID 410; calls by dose curve; note: potency is the fitted concentration of half-maximal effect;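 for activity change, negative = inhibition: -100% = full effect of reference inhibitor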); conditions: recombinant CYP1A2, luciferin-ME demethylation, luminescence; series mostly up to 57 µM
In short: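 Inhibition was calculated relative to 57 uM furafylline (full inhibition). The reaction used human CYP1A2 at 20nM with Luciferin-ME at its Km, 100uM, driven by an NADPH-regenerating system for 60 min at room temperature.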

[4] = NFAT Signaling Pathway (AID 444); conditions: Jurkat NFAT-bla M1, carbachol, beta-lactamase ratio, 5 h; at 7.69 µM (top of the series) unless noted;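 note: carbachol stimulus at about its EC50 of 1 µM final; % is set by controls: 0 for no effect and ±100 for the full control effect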
In short: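 Jurkat cells carrying an NFAT-driven β-lactamase reporter and co-transfected muscarinic M1 receptor were treated with compound plus carbachol (1 uM final, an EC50 level) for 5 h at 37 °C. CCF4 loading followed for 1 h at RT; 460/530 nm ratio gave %activity.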

[5] = Stat Signaling Pathway (AID 446); conditions: ME-180 SIE beta-lactamase reporter, IL-6 stimulated, 5 h; at 7.69 µM (top of the series) unless noted;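 note: ME-180 cervical cancer cells given 40 pM IL-6 alongside compound; SIE-controlled beta-lactamase reporter measured as 460/530 nm FRET emission ratio; % is set by controls: 0 for no effect and ±100 for the full control effect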
In short: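 Screening format detects activators and inhibitors alike: ME-180 SIE-bla cells stimulated at 40 pM IL-6 for 5 hrs with compound, then dual-emission beta-lactamase read at 405 nm excitation.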

[6] = target: Glucocorticoid receptor (Homo sapiens) (UniProt P04150); experiment: GR-EFC Redistribution (AID 451; calls by dose curve; note: potency is the fitted concentration of half-maximal effect); conditions: CHO-K1 GR-EFC translocation, beta-gal luminescence, 2 h
In short: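 CHO-K1 cells stably expressing nuclear-localized β-gal enzyme acceptor and GR fused C-terminally to the enzyme donor fragment; ligand-driven nuclear translocation restores β-gal by complementation. Compounds titrated up to 46 uM final, 2 h at 37 °C; luminescence read.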

[7] = target: Mitogen-activated protein kinase 10 (Mus musculus) (UniProt Q61831); experiment: JNK3 AlphaScreen Assay (AID 530); conditions: JNK3 lysate, c-Jun phosphorylation; series mostly up to 57.1 µM;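 note: kinase came from lysate of stimulated human HepG2 cells; signal reports phosphorylation of biotinylated GST-cJun 1-79 at Ser73 with 10 µM ATP; % is set by controls: 0 for no effect and ±100 for the full control effect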
In short: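 JNK3 came from HepG2 lysates pre-activated with IL-1beta and TNF-alpha and phosphorylated biotinylated GST-cJun (1-79) at 10 uM ATP, pH 7.6, room temperature. Compounds were titrated. AlphaScreen signal used anti-phospho-cJun (Ser73) antibody.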

[8] = target: 3',5'-cyclic-AMP phosphodiesterase 4B (Homo sapiens) (UniProt Q07343); experiment: qHTS Assay for Inhibitors of PDE-IV (AID 607; active = well fitted activation curve with a large enough effect in the main read-out, with a control signal flat, not every such curve was filed as active; note: % of control where 0% means no effect); conditions: HEK293 ACTOne CNG channel cells, membrane potential fluorescence; series mostly up to 22.9 µM
In short: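 The readout is membrane depolarisation from a cAMP-sensing CNG channel, detected with a potential dye at ex 535/em 590. Cells were HEK293-derived (endogenous PDE-IV) at 1000 cells/well, titrated up to 22.9 uM final.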

[9] = target: Cytochrome P450 2D6 (Homo sapiens) (UniProt P10635); experiment: qHTS Assay for Inhibitors and Substrates of Cytochrome P450 2D6 (AID 891; active = well fitted curve in the direction sought with a large enough effect; an effect the other way counts as inactive or inconclusive; note: nearly all actives have a fitted effect of over 60% in size; note: potency is the fitted concentration of half-maximal effect); conditions: recombinant CYP2D6, luciferin-ME EGE luminescence; series mostly up to 57.1 µM
In short: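 Human CYP2D6 (5 nM) with 30 uM Luciferin-ME EGE (at Km) in 100 mM KPO4, compound preincubated 10 min, then NADPH regeneration system for 60 min at room temperature. Luciferin read by luminescence; normalized to 1.43 uM quinidine.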

[10] = qHTS Assay for Lipid Storage Modulators (AID 1519; calls by dose curve); conditions: Drosophila S3 cells, BODIPY lipid droplet/cell ratio, laser cytometry, cells loaded with oleic acid; for activity change, negative = inhibition: at 57.5 µM (top of the series)
In short: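 Cells seeded at 5,000 per well were treated with compounds over a concentration series and loaded with oleic acid (400 uM, as added). Lipid droplet fluorescence (488 nm excitation, 500-530 nm channel) was read by laser-scanning cytometry and normalized to 20 uM Triacsin C.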

[11] = Primary qHTS for small molecule stabilizers of the endoplasmic reticulum resident proteome: Secreted ER Calcium Modulated Protein (SERCaMP) assay (AID 1508630; active = well fitted curve in the direction sought with a large enough effect; an effect the other way counts as inactive or inconclusive; note: % is set by controls: 0 for no effect and ±100 for the full control effect); conditions: SH-SY5Y GLuc-SERCaMP (Gaussia luciferase released on ER calcium loss) secretion, thapsigargin, luminescence; series mostly up to 38.4 µM
In short: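 GLuc-SERCaMP-expressing SH-SY5Y cells, pretreated 16 h with compound, are challenged with thapsigargin to empty ER calcium stores; after 4 h, coelenterazine is added directly to the medium and luminescence is imaged.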

[12] = target: Cytochrome P450 2C19 (Homo sapiens) (UniProt P33261); experiment: qHTS Assay for Inhibitors and Substrates of Cytochrome P450 2C19 (AID 899; active = well fitted curve in the direction sought with a large enough effect; an effect the other way counts as inactive or inconclusive; note: nearly all actives have a fitted effect of over 60% in size; note: potency is the fitted concentration of half-maximal effect); conditions: recombinant CYP2C19, luciferin-H EGE luminescence; series mostly up to 57.1 µM
In short: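 In 50mM KPO4, the reaction held 5nM enzyme and KM-level (10uM) Luciferin-H EGE; it ran 60 min at 37C after NADPH regeneration and a 10 min compound preincubation. Luminescence values were scaled to 57uM ketoconazole as complete inhibition.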

[13] = target: Cytochrome P450 3A4 (Homo sapiens) (UniProt P08684); experiment: qHTS Assay for Activators of Cytochrome P450 3A4 (AID 885; active = well fitted curve in the direction sought with a large enough effect; an effect the other way counts as inactive or inconclusive; note: nearly all actives have a fitted effect of over 65% in size); conditions: recombinant CYP3A4, Luciferin-PPXE luminescence, 60 min; series mostly up to 57.1 µM
In short: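 Steps: enzyme/substrate mix dispensed; compound added, 10 min RT; NADPH regeneration solution added, 60 min RT; luciferin detection buffer stops reaction; 20 min later luminescence measured.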

[14] = qHTS Assay for Identification of Small Molecule Agonists for Hypoxia Response Element Signaling Pathway (AID 914; active = well fitted activation curve with a large enough effect in the signal ratio, with a control signal flat, not every such curve was filed as active; the % refers to the signal ratio; note: % of control where 0% means no effect); conditions: ME-180 (cervical carcinoma) HRE-bla reporter, beta-lactamase ratio, CoCl2, 17 h; activation: stronger effect = higher value
In short: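 In Opti-MEM containing 0.5% dialyzed FBS and 10 mM HEPES, ME-180 HRE-bla cells received a compound titration and EC50 CoCl2. They were incubated 17 hours, then CCF4-loaded 2.5 hours at room temperature before ratio reading.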

[15] = measured here: cell count channel max response
[16] = measured here: lipid channel max response

Sequence of 3',5'-cyclic-AMP phosphodiesterase 4B (Homo sapiens) (Q07343 whole entry, looked up): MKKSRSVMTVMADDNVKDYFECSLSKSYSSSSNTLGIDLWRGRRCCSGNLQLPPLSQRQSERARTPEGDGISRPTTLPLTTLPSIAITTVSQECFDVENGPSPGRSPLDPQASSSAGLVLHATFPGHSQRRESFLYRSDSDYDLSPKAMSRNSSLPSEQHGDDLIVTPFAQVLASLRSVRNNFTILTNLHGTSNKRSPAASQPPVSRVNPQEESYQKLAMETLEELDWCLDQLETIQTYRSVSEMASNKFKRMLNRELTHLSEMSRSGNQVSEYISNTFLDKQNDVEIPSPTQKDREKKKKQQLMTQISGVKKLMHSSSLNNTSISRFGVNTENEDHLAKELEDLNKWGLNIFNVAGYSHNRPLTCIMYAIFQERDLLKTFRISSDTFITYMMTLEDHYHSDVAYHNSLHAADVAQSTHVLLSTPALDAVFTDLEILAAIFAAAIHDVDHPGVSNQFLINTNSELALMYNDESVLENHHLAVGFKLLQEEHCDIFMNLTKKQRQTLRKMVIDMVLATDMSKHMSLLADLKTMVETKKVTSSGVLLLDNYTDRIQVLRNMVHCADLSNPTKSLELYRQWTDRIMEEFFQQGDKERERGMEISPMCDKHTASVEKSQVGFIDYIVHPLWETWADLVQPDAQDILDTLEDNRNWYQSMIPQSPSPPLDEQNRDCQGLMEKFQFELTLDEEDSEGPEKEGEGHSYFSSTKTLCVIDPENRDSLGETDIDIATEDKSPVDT
Sequence of Cytochrome P450 2C19 (Homo sapiens) (P33261 whole entry, looked up): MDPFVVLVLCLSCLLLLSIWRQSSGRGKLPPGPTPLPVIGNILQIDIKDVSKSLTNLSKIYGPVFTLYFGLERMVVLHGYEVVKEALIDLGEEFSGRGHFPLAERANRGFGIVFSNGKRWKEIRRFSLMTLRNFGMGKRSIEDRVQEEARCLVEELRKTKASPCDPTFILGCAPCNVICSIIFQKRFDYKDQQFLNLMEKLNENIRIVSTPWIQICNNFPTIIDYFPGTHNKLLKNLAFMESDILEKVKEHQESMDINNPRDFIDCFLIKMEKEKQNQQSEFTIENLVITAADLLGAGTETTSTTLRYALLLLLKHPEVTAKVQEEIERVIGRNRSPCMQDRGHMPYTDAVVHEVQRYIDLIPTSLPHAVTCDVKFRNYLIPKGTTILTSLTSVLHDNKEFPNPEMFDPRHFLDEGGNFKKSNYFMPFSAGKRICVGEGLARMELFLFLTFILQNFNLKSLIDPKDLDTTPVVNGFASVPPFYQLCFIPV
Sequence of Glucocorticoid receptor (Homo sapiens) (P04150 whole entry, looked up, the tested form may be a part): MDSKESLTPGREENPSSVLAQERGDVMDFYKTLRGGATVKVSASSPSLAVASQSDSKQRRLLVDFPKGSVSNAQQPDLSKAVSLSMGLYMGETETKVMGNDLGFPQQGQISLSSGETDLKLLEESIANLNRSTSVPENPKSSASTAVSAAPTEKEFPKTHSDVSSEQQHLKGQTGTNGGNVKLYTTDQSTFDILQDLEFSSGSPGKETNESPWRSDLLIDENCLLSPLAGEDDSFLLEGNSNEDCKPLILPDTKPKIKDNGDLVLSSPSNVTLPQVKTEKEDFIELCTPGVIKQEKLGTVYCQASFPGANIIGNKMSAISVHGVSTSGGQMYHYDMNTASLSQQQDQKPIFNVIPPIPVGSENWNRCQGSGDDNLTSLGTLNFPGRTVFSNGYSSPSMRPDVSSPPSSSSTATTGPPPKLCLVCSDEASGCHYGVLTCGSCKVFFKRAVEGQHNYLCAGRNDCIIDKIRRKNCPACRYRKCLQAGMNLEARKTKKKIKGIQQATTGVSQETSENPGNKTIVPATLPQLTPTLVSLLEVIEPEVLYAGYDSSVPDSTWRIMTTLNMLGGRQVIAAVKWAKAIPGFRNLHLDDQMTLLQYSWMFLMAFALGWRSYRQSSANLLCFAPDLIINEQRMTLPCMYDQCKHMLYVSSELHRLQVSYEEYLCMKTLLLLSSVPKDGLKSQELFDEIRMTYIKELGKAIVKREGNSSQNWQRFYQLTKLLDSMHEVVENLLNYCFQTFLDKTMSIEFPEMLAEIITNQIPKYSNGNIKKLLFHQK
Sequence of Cytochrome P450 1A2 (Homo sapiens) (P05177 whole entry, looked up): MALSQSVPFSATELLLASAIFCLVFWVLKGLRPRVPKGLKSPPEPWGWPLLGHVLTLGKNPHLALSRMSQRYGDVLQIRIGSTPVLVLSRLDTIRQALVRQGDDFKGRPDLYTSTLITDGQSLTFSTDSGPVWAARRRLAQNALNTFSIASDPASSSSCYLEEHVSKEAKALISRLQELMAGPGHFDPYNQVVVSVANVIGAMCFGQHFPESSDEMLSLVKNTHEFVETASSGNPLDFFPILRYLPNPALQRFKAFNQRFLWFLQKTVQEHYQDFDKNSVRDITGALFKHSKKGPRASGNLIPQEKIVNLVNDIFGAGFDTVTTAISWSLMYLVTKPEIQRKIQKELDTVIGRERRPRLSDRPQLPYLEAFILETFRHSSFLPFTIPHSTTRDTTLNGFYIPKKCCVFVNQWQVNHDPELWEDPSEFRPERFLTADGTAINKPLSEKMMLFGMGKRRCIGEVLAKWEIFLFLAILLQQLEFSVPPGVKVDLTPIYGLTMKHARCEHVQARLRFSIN
Sequence of Lysosomal acid glucosylceramidase (Homo sapiens) (P04062 whole entry, looked up): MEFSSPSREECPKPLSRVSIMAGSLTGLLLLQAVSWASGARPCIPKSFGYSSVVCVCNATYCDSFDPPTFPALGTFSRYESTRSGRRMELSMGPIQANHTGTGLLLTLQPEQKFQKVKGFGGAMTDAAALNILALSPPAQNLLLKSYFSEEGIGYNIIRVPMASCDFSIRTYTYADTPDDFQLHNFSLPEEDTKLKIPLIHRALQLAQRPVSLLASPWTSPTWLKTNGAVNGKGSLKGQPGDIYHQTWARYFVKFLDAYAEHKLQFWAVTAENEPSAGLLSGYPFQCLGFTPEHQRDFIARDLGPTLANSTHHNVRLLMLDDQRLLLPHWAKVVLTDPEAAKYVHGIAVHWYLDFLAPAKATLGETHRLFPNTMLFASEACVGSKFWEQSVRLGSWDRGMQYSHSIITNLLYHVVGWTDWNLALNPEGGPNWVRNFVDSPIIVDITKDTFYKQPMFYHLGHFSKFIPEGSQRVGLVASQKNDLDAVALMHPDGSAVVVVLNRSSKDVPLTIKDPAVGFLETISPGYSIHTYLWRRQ
Sequence of Cytochrome P450 3A4 (Homo sapiens) (P08684 whole entry, looked up): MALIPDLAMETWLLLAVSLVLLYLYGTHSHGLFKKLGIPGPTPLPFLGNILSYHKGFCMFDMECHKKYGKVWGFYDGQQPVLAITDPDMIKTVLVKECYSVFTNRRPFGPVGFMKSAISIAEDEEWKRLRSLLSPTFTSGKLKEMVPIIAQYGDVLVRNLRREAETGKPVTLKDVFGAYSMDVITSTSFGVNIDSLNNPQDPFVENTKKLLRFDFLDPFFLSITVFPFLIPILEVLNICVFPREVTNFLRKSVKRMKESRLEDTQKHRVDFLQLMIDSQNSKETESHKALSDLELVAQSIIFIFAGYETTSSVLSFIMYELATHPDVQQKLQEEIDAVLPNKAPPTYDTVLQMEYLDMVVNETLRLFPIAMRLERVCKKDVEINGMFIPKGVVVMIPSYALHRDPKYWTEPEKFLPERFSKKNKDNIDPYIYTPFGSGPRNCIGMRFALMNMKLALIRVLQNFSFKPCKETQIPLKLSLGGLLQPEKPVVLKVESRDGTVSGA
Sequence of Cytochrome P450 2D6 (Homo sapiens) (P10635 whole entry, looked up): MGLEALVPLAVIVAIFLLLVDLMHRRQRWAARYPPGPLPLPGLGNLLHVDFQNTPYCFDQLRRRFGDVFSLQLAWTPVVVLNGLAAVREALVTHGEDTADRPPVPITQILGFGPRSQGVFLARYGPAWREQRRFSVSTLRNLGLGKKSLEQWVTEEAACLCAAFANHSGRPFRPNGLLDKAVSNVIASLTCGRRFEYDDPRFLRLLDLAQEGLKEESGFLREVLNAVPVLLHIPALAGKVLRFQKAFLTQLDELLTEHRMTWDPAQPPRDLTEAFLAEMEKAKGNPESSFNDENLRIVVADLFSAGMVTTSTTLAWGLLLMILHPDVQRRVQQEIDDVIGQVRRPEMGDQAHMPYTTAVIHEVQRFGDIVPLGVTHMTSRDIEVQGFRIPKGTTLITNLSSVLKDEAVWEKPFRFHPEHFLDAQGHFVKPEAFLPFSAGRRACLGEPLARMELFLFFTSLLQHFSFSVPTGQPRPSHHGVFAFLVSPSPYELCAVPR

Structure (SMILES)	Potency [1]	activity change, negative = inhibition [2]	Potency [3]	activity change, negative = inhibition [4]	activity, negative = inhibition [5]	Potency [6]	outcome [7]	Potency [8]	Potency [9]	activity change, negative = inhibition [10]	max response [10, 15] [%]	max response [10, 16] [%]	Potency [11]	Potency [12]	Potency [13]	activation [14]
CS(=O)(=O)N1CCC2(CC1)CN(Cc1cc(C(F)(F)F)cc(C(F)(F)F)c1)C2	> 11.4 µM (inactive)	5.66% (inactive)	inactive	-8.2% (inactive)	-3.12% (inactive)	> 46 µM (inactive)	inactive	inactive	0.398 µM (active)	2.23% (inactive)	-5.23	0.681	inactive	–	–	–
CC(=O)N1CCC2(CC1)CN(c1ccccc1)C2	> 11.4 µM (inactive)	10.4% (inactive)	inactive	3.05% (inactive)	10.3% (inactive)	> 46 µM (inactive)	inactive	inactive	–	6.65% (inactive)	16.4	26.6	inactive	inactive	–	–
CC(C)NC(=O)N1CCCC2(CCN(C(=O)c3cccc(F)c3)CC2)C1	> 11.4 µM (inactive)	-13.6% (inactive)	inactive	-16.5% (inactive)	-2.81% (inactive)	> 46 µM (inactive)	inactive	inactive	inactive	3.5% (inactive)	20.4	27.6	inactive	inactive	inactive	–
CC(=O)N1CCC2(CCCN(C(c3ccccc3)c3ccccc3)C2)CC1	> 11.4 µM (inactive)	-12.2% (inactive)	15.8 µM (active)	28.1% (inactive)	17.6% (inactive)	> 46 µM (inactive)	inactive	inactive	7.94 µM (active)	6.41% (inactive)	3.3	12.6	inactive	–	inactive	–
COCC(=O)N1CCC[C@@]2(CCN(Cc3ccccc3OC)C2)C1	> 11.4 µM (inactive)	-5.37% (inactive)	inactive	7.38% (inactive)	-1.88% (inactive)	> 46 µM (inactive)	inactive	inactive	6.31 µM (active)	3.26% (inactive)	0.0589	5.61	inactive	–	–	-5.2% (inactive)
COC(=O)N1CCC[C@@]2(CCN(C(=O)Nc3cccc(F)c3)C2)C1	> 11.4 µM (inactive)	-17.4% (inactive)	15.8 µM (active)	-2.35% (inactive)	1.62% (inactive)	> 46 µM (inactive)	inactive	inactive	–	5.97% (inactive)	20.5	28.7	inactive	–	inactive	–
COc1ccccc1CN1CC2(CCN(S(C)(=O)=O)CC2)C1	> 11.4 µM (inactive)	-11.2% (inactive)	inactive	-7.23% (inactive)	4.21% (inactive)	> 46 µM (inactive)	inactive	inactive	inactive	6.08% (inactive)	11.6	24	inactive	–	–	–
Cn1cccc1C(=O)N1CCC[C@@]2(CCN(c3ccccn3)C2)C1	> 11.4 µM (inactive)	0.459% (inactive)	31.6 µM (active)	-3.64% (inactive)	-2.5% (inactive)	> 46 µM (inactive)	inactive	inactive	–	4.31% (inactive)	20	28	inactive	–	inactive	–
Cn1cccc1C(=O)N1CCC[C@@]2(CCN(c3ccncc3)C2)C1	> 11.4 µM (inactive)	-2.65% (inactive)	12.6 µM (active)	-12.6% (inactive)	7.16% (inactive)	> 46 µM (inactive)	inactive	inactive	–	-3.31% (inactive)	-3.32	-4.8	inactive	6.31 µM (active)	inactive	–
N#Cc1cccc(NC(=O)N2CCC3(CC2)CCN(C(=O)c2csnn2)CC3)c1	> 11.4 µM (inactive)	-16.5% (inactive)	inactive	11.9% (inactive)	-0.506% (inactive)	> 46 µM (inactive)	inactive	inactive	–	5.57% (inactive)	15	22.3	inactive	–	inactive	-0.636% (inactive)
N#Cc1ccc(CN2CCCC3(CCN(C(=O)c4cccc(F)c4)CC3)C2)cc1	> 11.4 µM (inactive)	19.4% (inactive)	inactive	-65.7% (active)	-5.26% (inactive)	> 46 µM (inactive)	inactive	inactive	–	2.12% (inactive)	15	19.8	inactive	–	inactive	-15.7% (inactive)
COc1ccccc1CN1CC[C@@]2(CCCN(C(C)=O)C2)C1	> 11.4 µM (inactive)	-19% (inactive)	inactive	19.3% (inactive)	1.39% (inactive)	> 46 µM (inactive)	inactive	inactive	3.16 µM (active)	0.807% (inactive)	-2.53	-1	inactive	–	–	–
COc1ccc(NC(=O)N2CC[C@@]3(CCCN(C(=O)c4csnn4)C3)C2)cc1	> 11.4 µM (inactive)	-1.53% (inactive)	inactive	17.4% (inactive)	7.84% (inactive)	> 46 µM (inactive)	inactive	inactive	–	5.36% (inactive)	14.7	23.5	inactive	–	inactive	–
